For part of these data: Measured potencies and affinities stand elsewhere. The source made the active and inactive calls.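 Rule for the calls, unless noted: active = hit in primary screen, with calcium signal over 5 SD above buffer well mean in both duplicates; inactive = the rest.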

Assay [1] concerns TRPC4 beta (transient receptor potential cation channel C4), mouse. Description: TRPC4 cation channel opening, retest – cell-based, Fluo4 calcium, HEK293 TRPC4beta/mu-opioid, duplicates, 10 µM, confirmation (AID 2426;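 active = fluorescence ratio normalized to control raised more than 50% in primary screen plus both repeat runs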;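 note: percent rise of integrated ratio over buffer wells lacking compound which define 0%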). Conditions: Fluo4 calcium fluorescence, at 10 µM; active compounds read high.
Assay [2] relates to transient receptor potential cation channel C4 beta (TRPC4), mouse. The experiment in a line: TRPC4 cation channel opening, second retest – cell-based, second round, Fluo4, HEK293 TRPC4beta/mu-opioid, 1 µM, confirmation (AID 2461;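 active = primary screen active and over 50% activation in each of two duplicate runs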;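 for activation: 0% = wells without test compound as baseline of integrated fluorescence ratio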). As to conditions: Fluo4 calcium fluorescence, at 1 µM; active compounds read high.
Assay [3] relates to TRPC4 (transient receptor potential cation channel C4 beta), mouse. The experiment in a line: potentiation of DAMGO EC20 TRPC4 response – cell-based, second round, Fluo-4, HEK293 TRPC4beta/mu-opioid, 1 µM, confirmation (AID 2554;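 active = primary screen hit whose fluorescence ratio, in both repeats, exceeds the weak agonist control mean by 3 SD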). As to conditions: DAMGO EC20, Fluo-4 calcium flux, at 1 µM; active compounds read high. (Calcium flux is commonly read through the fluorescence of an indicator in the cells.)

Assay [4] concerns TRPC4 beta (transient receptor potential cation channel C4), mouse. Description: potentiation of DAMGO EC20 TRPC4 response – cell-based, Fluo-4, HEK293 TRPC4beta/mu-opioid, confirmation (AID 2555;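 active = primary screen hit whose calcium fluorescence ratio, in both repeats, exceeds the weak agonist control mean by 3 SD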). Conditions: DAMGO EC20, Fluo-4 calcium flux, at 10 µM; active compounds read high.
For assay [5], the target named is Short transient receptor potential channel 4 (Mus musculus) (UniProt Q9QUQ5). The experiment in a line: blockers of DAMGO-evoked TRPC4 calcium flux – cell-based, Fluo4, HEK293 TRPC4beta/mu-opioid, confirmation (AID 2636;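 active = calcium signal cut by more than 3 SD below the full-agonist control yet still positive, in both repeats and the earlier primary screen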). As to conditions: at 10 µM; active compounds read high.
Short transient receptor potential channel 4 (Mus musculus), sequence (Q9QUQ5 whole entry, looked up): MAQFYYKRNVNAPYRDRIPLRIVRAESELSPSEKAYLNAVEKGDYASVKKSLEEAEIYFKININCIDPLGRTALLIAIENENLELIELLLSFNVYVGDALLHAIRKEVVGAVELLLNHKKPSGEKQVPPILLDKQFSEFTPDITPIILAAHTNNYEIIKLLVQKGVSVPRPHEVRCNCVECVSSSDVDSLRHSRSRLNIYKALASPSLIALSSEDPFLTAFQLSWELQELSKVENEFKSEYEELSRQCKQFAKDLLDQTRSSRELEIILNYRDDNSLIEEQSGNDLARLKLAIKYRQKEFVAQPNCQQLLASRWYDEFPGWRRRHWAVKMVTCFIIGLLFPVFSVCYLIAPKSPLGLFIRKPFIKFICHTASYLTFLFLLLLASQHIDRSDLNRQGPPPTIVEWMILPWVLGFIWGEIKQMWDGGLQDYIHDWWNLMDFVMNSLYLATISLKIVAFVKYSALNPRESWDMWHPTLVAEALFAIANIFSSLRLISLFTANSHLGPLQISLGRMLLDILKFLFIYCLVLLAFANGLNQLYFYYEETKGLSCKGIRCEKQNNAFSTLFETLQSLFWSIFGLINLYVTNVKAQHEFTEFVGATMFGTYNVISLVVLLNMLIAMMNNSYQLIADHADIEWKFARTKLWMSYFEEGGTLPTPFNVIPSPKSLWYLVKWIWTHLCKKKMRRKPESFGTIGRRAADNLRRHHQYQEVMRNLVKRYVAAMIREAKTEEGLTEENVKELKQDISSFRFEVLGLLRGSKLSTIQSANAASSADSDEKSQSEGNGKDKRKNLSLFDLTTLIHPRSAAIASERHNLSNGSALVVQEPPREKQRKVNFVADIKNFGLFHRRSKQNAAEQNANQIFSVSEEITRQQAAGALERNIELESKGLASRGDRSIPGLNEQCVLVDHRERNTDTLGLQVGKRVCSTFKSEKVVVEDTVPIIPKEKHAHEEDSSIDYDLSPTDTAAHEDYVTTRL
For assay [6] the target is unchanged. The experiment in a line: blockers of DAMGO-evoked TRPC4 calcium flux – cell-based, second round, Fluo4, HEK293 TRPC4beta/mu-opioid, 1 µM, confirmation (AID 2637;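 active = calcium signal ratio cut to more than 3 SD under the fully stimulated control mean yet still positive, in both repeats and the primary screen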). As to conditions: at 1 µM; active compounds read high.
Assay [7] shares this target. Description: potentiation of DAMGO-evoked TRPC4 calcium signal – cell-based, HEK293 TRPC4/mu-opioid, Fluo-4 calcium, EC20 DAMGO, dose response (AID 434941;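 active = earlier screen potentiator hit that boosts the TRPC4 ion channel at some dose, with a dose response; inactive = no potentiation, no dose response, or not a prior hit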;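 note: calcium entry triggered by an EC20 dose of DAMGO at the co-expressed mu-opioid receptor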).
Assay [8] has the same target. Description: block of DAMGO-driven TRPC4 calcium entry – cell-based, HEK293 TRPC4/mu-opioid, Fluo-4 calcium, dose response (AID 434942;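 active = primary screen inhibitor hit that blocks the TRPC4 channel at some tested dose, yielding a dose curve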).
The target of assay [9] is Short transient receptor potential channel 6 (Mus musculus) (UniProt Q61143). Description: TRPC6 blockade by TRPC4 inhibitor hits – cell-based, HEK293, membrane potential dye, duplicate, selectivity assay for TRPC4 inhibitor project, confirmation (AID 434948;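 active = active in primary screen and both duplicates, each dropping signal beyond three positive-control SD with fluorescence still positive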). As to conditions: HEK293 TRPC6, membrane potential dye fluorescence, at 10 µM, stimulated with maximal-effect acetylcholine; active compounds read high.
Short transient receptor potential channel 6 (Mus musculus), sequence (Q61143 whole entry, looked up): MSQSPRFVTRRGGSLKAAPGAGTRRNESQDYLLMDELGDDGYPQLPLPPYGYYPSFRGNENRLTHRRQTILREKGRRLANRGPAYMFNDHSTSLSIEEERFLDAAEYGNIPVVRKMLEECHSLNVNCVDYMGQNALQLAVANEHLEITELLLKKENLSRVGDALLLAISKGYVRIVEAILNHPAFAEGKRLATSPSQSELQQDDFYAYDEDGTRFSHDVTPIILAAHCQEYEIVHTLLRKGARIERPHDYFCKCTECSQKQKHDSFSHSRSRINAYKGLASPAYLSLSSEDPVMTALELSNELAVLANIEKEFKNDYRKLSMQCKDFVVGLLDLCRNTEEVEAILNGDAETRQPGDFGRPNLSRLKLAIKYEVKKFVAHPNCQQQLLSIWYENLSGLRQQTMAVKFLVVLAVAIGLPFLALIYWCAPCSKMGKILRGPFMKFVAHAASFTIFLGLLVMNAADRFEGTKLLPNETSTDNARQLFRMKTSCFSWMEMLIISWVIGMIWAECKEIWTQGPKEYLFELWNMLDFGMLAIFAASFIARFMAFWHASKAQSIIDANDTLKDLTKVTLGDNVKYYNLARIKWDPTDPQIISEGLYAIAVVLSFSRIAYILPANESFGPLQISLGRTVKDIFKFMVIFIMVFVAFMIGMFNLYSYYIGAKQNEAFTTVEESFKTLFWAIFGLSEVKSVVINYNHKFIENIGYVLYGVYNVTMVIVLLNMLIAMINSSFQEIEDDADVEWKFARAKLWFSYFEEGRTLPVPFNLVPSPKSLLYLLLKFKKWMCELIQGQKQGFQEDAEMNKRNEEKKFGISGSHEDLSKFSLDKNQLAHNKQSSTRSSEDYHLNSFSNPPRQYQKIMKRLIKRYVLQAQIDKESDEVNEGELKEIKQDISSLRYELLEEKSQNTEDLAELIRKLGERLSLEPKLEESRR

Assay [10] shares this target. Description: TRPC6 opening by TRPC4 activator hits – cell-based, HEK293, membrane potential dye, duplicate, selectivity assay for TRPC4 activator project, confirmation (AID 434950;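 active = membrane potential signal rise above negative control mean plus 3 SD in both duplicates, also active in the earlier TRPC4 screen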;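 for activation: 0% = buffer only wells and 100% = acetylcholine maximal-effect wells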). Conditions: HEK293 TRPC6, membrane potential fluorescence, at 10 µM; activation: active compounds read high; outcome: activation.
The target is the same in assay [11]. The experiment in a line: positive modulators of mouse TRPC6 channel – HEK293 cells, membrane potential dye, duplicate, selectivity assay for TRPC4 potentiator project, confirmation (AID 434952;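 active = compound raising the membrane signal above positive-control mean plus 3 SD in both repeats, and a primary screen hit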). Conditions: HEK293 TRPC6, membrane potential dye fluorescence, at 10 µM, maximal acetylcholine added after compound; active compounds read high.
Assay [12] has as its target Short transient receptor potential channel 4 (Mus musculus) (UniProt Q9QUQ5). Description: calcium flux activators in TRPC4/5HT1a cells, counter-screen for TRPC4 activator project, cell-based, second counter screen, HEK293 TRPC4/5HT1a, Fluo-4 (AID 434977;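 active = calcium signal rise above buffer-control mean plus 5 SD in both duplicates, and also a hit in the primary screen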;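 for activation: plate controls were assay buffer for no effect and maximal serotonin response for full effect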). Conditions: Fluo-4 calcium flux, at 10 µM; active compounds read high.
Assay [13] is described as follows: serotonin-gated TRPC4 signal block – cell-based, second counter screen, HEK293 TRPC4/5HT1a, Fluo-4, counter-screen for TRPC4 inhibitor project, confirmation (AID 434978;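 active = primary screen active whose calcium signal fell more than 3 SD beyond the full-serotonin control mean in both duplicate plates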;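 note: serotonin given first at submaximal then at maximal dose after compound preincubation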). As to conditions: Fluo-4 calcium flux, at 10 µM, serotonin added to trigger calcium flux; active compounds read high. A general note: Counterscreens check selectivity or assay interference.
In assay [14] the test system is TRPC4 (mouse), co-expressed with 5HT1a in HEK293. Description: enhancement of serotonin-evoked TRPC4 response – cell-based, second counter screen, HEK293 TRPC4/5HT1a, Fluo-4, counter-screen for TRPC4 potentiator project, confirmation (AID 434979;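 active = signal rise over 3 SD above mean of control wells given weak agonist, in both repeats and first screen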). Conditions: Fluo-4 calcium flux, at 10 µM, serotonin added at its EC20 dose; active compounds read high.
The nature of assay [15]: nonspecific calcium rise without TRPC4 – cell-based, HEK293 mu-opioid receptor line, counter-screen for TRPC4 activator project, confirmation (AID 449723).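 Note: counter screen cells carry the mu-opioid receptor alone and lack TRPC4.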 Conditions: HEK293 mu-opioid cells, Fluo-4 calcium fluorescence, at 10 µM; active compounds read high.
Assay [16] in a line: nonspecific potentiation of DAMGO calcium response – cell-based, HEK293 mu-opioid receptor line, counter-screen for TRPC4 allosteric potentiator project, confirmation (AID 449724;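 active = calcium signal rise more than 3 SD above the low-dose agonist control mean, in both duplicate plates and the primary screen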;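 note: HEK293 cells carrying mu-opioid receptor only with no TRPC4 channel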). As to conditions: HEK293 mu-opioid receptor cells, Fluo-4 calcium flux, at 10 µM, compound added before EC20 DAMGO stimulus; active compounds read high.

Regarding `O=C(CCc1ccccc1)NNC(=S)NC(=O)c1ccc(Cl)cc1`, the activation is 170% (active) in assay [1], 30% (active) in assay [10], 66.8% (active) in assay [12] and 28.6% (active) in [15]. Besides, the result in assay [2], in assay [3], in [4], in assay [5], in assay [6] and in [7] was inactive. The result in [8], in [9], in assay [11], in assay [13], in assay [14] and in [16] was inactive.

For the molecule `CCOC(=O)C1CCCN(C(c2ccccn2)c2c(C)[nH]c3ccccc23)C1` (stereo not given), the values for the activation in assay [1], in assay [10] and in [12] were 208% (active), 31% (active) and 34% (active), respectively. Besides, the outcome in [2], in assay [3], in [4], in assay [5], in assay [6] and in [7] was inactive. Further, the outcome in assay [8], in assay [9], in assay [11], in [13], in assay [14] and in assay [15] was inactive. In assay [16], the outcome was inactive.

As to `CCCCC(c1nnnn1CC1CCCO1)N1CCN(c2nc3ccccc3s2)CC1` (stereo not given), the activation in assay [1] is 88% (active); in assay [10], 60.5% (active); in assay [12], 12.7% (active). The result in [2], in assay [3], in [4], in assay [5], in assay [6] and in assay [7] was inactive. The result in assay [8], in assay [9], in [11], in [13], in [14] and in assay [15] was inactive. Moreover, the outcome in assay [16] was inactive.

With `CN(C)C(CNC(=S)Nc1cccc(Cl)c1)c1cccnc1` (stereo not given), the activation is 77% (active) in [1] and 110% (active) in assay [2]. In addition, the result in assay [3], in assay [4], in assay [5], in assay [6], in assay [7] and in assay [8] was inactive. The molecule was called inactive in [9], in [10], in assay [11], in assay [12], in assay [13] and in assay [14]. The outcome in assay [15] and in assay [16] was inactive.

`Cc1c(CN2CCC(n3nccc3NC(=O)C3CC3)CC2)[nH]c2ccccc12`: the activation was 138% (active) in [1] and 26% (active) in assay [10]. Further, the outcome in assay [2], in assay [3], in assay [4], in assay [5], in assay [6] and in assay [7] was inactive. Further, the outcome in assay [8], in assay [9], in assay [11], in [12], in [13] and in assay [14] was inactive. For the same molecule, the outcome in [15] and in [16] was inactive.

With `CN1CCCC(OC(=O)c2cc(Cl)cc(Cl)c2)C1` (stereo not given), the activation in assay [1] is 186% (active); in assay [2] it was 112% (active); in assay [10], 38.5% (active); in [12], 67.9% (active). Further, the result in assay [3], in assay [4], in [5], in assay [6], in [7] and in assay [8] was inactive. In addition, the call in assay [9], in assay [11], in assay [13], in assay [14], in [15] and in [16] was inactive.

For `CCN1CCN(c2ccc(S(=O)(=O)N3CCOCC3)cc2NC(=O)C(C)Oc2cccc(Cl)c2)CC1` (stereo not given), the activation is 83% (active) in [1], 38% (active) in [10] and 11.3% (active) in [12]. The result in [2], in assay [3], in assay [4], in [5], in [6] and in [7] was inactive. For the same molecule, the result in assay [8], in assay [9], in assay [11], in assay [13], in assay [14] and in assay [15] was inactive. For the same molecule, in assay [16], the result was inactive.

With `COc1cccc(C(=O)N(C)CC2CCN(CCc3cccc(C(F)(F)F)c3)CC2)c1`, the results for the activation in assay [1], in assay [2] and in assay [10] were 93% (active), 77% (active) and 62.5% (active), respectively. Moreover, the result in assay [3], in assay [4], in assay [5], in [6], in assay [7] and in [8] was inactive. Besides, the result in assay [9], in [11], in assay [12], in [13], in [14] and in assay [15] was inactive. In [16], the outcome was inactive.

Regarding `COc1ccc(-c2nn(-c3ccccc3)cc2CNCc2cccnc2)c(F)c1`, in assay [1], the activation is 224% (active). The result in assay [2], in assay [3], in assay [4], in assay [5], in assay [6] and in [7] was inactive. The result in [8], in assay [9], in assay [10], in assay [11], in assay [12] and in [13] was inactive. The outcome in assay [14], in [15] and in assay [16] was inactive.

As for `CCOc1ccccc1CN1CCNC(=O)C1CC(=O)N(C)CCc1ccccn1` (stereo not given), the activation in [1] is 235% (active); in [2] it was 76% (active); in assay [10], 27% (active); in assay [12], 72.6% (active). Besides, the result in assay [3], in [4], in [5], in assay [6], in [7] and in [8] was inactive. Further, the molecule was classed as inactive in [9], in assay [11], in assay [13], in assay [14], in [15] and in assay [16].

Take `O=C(COc1ccccc1)NNC(=S)NC(=O)c1ccc(Cl)cc1Cl`: the activation was 63% (active) in [1] and 44.7% (active) in assay [12]. Moreover, the outcome in assay [2], in assay [3], in [4], in assay [5], in assay [6] and in [7] was inactive. For the same molecule, the result in assay [8], in [9], in assay [10], in [11], in assay [13] and in assay [14] was inactive. Also, the outcome in assay [15] and in [16] was inactive.

Turning to `O=S(=O)(c1ccc(Cl)cc1)N1CCN2CCCC2C1` (stereo not given), the activation in assay [1] is 103% (active); in assay [10], 27% (active); in assay [12], 18.1% (active). Besides, the outcome in assay [2], in [3], in [4], in assay [5], in [6] and in assay [7] was inactive. Moreover, the result in assay [8], in [9], in assay [11], in assay [13], in assay [15] and in [16] was inactive. The potentiation in assay [14] was 25.7% (active).

Regarding `CCCN(CCC)CCCNC(=O)C1CCC(CNS(=O)(=O)c2cccc3nsnc23)CC1` (stereo not given), the activation in [1] was 83% (active); in [2], 52% (active); in assay [12] it was 29.2% (active). Moreover, the outcome in assay [3], in [4], in assay [5], in assay [6], in assay [7] and in assay [8] was inactive. In addition, the molecule was called inactive in assay [9], in assay [10], in assay [11], in assay [13], in [14] and in assay [15]. In [16], the outcome was inactive.

As to `CCCCN(CC)CCNC(=O)c1cc2cc3ccc(Cl)cc3nc2o1`, the activation in assay [1] was 67% (active); in assay [12], 18.8% (active). Also, the outcome in assay [2], in assay [5], in assay [6], in [7], in assay [8] and in assay [9] was inactive. For the same molecule, the molecule was classed as inactive in [10], in assay [11], in [13], in [15] and in assay [16]. Besides, the results for the potentiation in assay [3], in assay [4] and in assay [14] were 20% (active), 47% (active) and 40.5% (active), respectively.

In the case of `O=S(=O)(c1ccccc1)c1nnn2c1nc(NC1CCN(Cc3ccccc3)CC1)c1cc(Cl)ccc12`, in assay [1], the activation is 64% (active). Further, the result in [2], in assay [3], in assay [4], in assay [5], in assay [6] and in assay [7] was inactive. Further, the outcome in assay [8], in assay [9], in assay [10], in assay [11], in assay [12] and in [13] was inactive. Further, the outcome in assay [14], in assay [15] and in [16] was inactive.

The values above are taken from PubChem BioAssay.
